From PubChem BioAssay (EPA / NIEHS) come the findings set out here.

Records with an inconclusive call do not appear. The source made the active and inactive calls. How the source made its calls: active means hit-call score of the fitted dose curve at least 0.9, where 1 is the maximum; inconclusive means response in the unintended direction; inactive means score below 0.9.

A short description of the assay: ATG_GAL4_TRANS: Attagene TRANS-FACTORIAL HepG2 Assay for GAL4 (Internal Marker) (AID 2282976). The conditions noted are these: HepG2 Attagene TRANS GAL4 internal marker reporter. On the procedure: ATG_TRANS is a cell-based, multiplexed-readout assay that uses HepG2, a human liver cell line, with measurements taken at 24 hours after chemical dosing in a 24-well plate.ATG_GAL4_TRANS is one of 30 assay component(s) measured or calculated from the ATG_TRANS assay. It is designed to make measurements of mRNA induction, a form of inducible reporter, as detected with fluorescence intensity signals by Reverse transcription polymerase chain reaction (RT-PCR) and Capillary electrophoresis technology.Data from the assay component ATG_GAL4_TRANS was analyzed into 1 assay endpoint. This assay endpoint, ATG_GAL4_TRANS, was analyzed in the positive analysis fitting direction relative to DMSO as the negative control and baseline of activity. Using a type of inducible reporter, measures of mRNA for gain-of-signal activity can be used to understand the background control at the transcription factor-level as they relate to the gene . Furthermore, this assay endpoint can be referred to as a secondary readout, because this assay has produced multiple assay endpoints where this one serves a background control function. To generalize the intended target to other relatable targets, this assay endpoint is annotated to the background measurement intended target family, where the subfamily is baseline control.
Human liver HepG2 cells are transiently transfected with multiple reporter transcription units (MRTUs) in 6-well plates using FuGene 6 reagent (Roche; 3 ml FuGene/1 mg DNA). The MRTU constructs are regulated by a cis-regulating element (promoter). […] A major difference between the CIS and TRANS system is that in CIS activities of endogenous TFs are measured, whereas the TRANS assay evaluates changes in activities of exogenous, chimeric NR-Gal4 proteins. […] At the end of 24 hour incubation, total RNA was isolated using TriZol reagent (Invitrogen). The isolated RNA is then reverse-transcribed using oligo(dT) primer and Mo-MLV reverse transcriptase (Invitrogen) with DNAse I (Ambion) treatment for 30 min. The one-tenth of the produced cDNA was amplified by PCR using Taq DNA polymerase (Invitrogen) and two reporter sequence-specific primers. The PCR products were fluorescently labeled by primer extension with 6-arboxyfluorescein (6-FAM) 5'-labeled reporter sequence-specific primer (2 min at 95 C, 20 s at 68 C and 10 min at 72 C) and these products were digested with 5U of HpaI (New England Biolabs) for 2h at 37 C. The fragments were purified using Qiaquick PCR columns (Qiagen), analyzed on an ABI 3130xL genetic analyzer (Applied Biosystems) with peak positions identified by using a set of X-rhodamine (ROX)-labeled MapMarker1000 molecular weight standards (BioVentures). The raw capillary electrophoresis data was processed using Attagraph software (Attagene).
Regarding `CC1(C)[C@H]2CC[C@]1(C)[C@H](O)C2`, the molecule was classed as inactive.
Consider `O=C(O)COCCN1CCN(C(c2ccccc2)c2ccc(Cl)cc2)CC1` (stereo not given), for which the call was inactive.
Then `CNC[C@H](O)c1cccc(O)c1`, with “inactive”; and `OCCCCCO`, with “inactive”.
In the case of `C=C[C@@H](C)CCC=C(C)C`, the molecule was classed as inactive.
Regarding `CC(C)C[C@H]1C(=O)N2CCC[C@H]2[C@]2(O)O[C@](NC(=O)[C@@H]3C=C4c5cccc6[nH]c(Br)c(c56)C[C@H]4N(C)C3)(C(C)C)C(=O)N12`, the molecule was called inactive.
Then `CCCC(=O)OCCC(C)CCC=C(C)C` (stereo not given), with “inactive”; and `CC1(C)C(=O)N(Br)C(=O)N1Cl`, with “inactive”.
In the case of `Cc1c(Cl)c(=O)oc2cc(O)ccc12`, the molecule was called inactive.
The result for `OCCOc1cccc(OCCO)c1` reads “inactive”; that for `CCCC1CCC(=O)O1` (stereo not given), “inactive”; that for `C=CC(=O)OCCn1c(=O)n(CCOC(=O)C=C)c(=O)n(CCOC(=O)C=C)c1=O`, “inactive”.
The result for `CC(=O)OCCOC(C)=O` reads “inactive”; that for `COC(=O)c1ccc(C)cc1`, “inactive”; that for `O=C(O)c1ccc(C(=O)O)cc1`, “inactive”.
Then `O=S(=O)(O)c1cccc2c(S(=O)(=O)O)cccc12`, with “inactive”.
In the case of `CC1=CCC(O)(C(C)C)CC1` (stereo not given), the molecule was classed as inactive.
Then `COC(C(=O)O)c1ccccc1` (stereo not given), with “inactive”; and `OCc1cccnc1`, with “inactive”; and `COc1cc(C)cc(O)c1`, with “inactive”.
Take `O=C[C@H](O)[C@H](O)[C@H](O)CO`: the result was inactive.
The result for `O=C(OCc1ccccc1)C(=O)OCc1ccccc1` reads “inactive”; that for `Clc1ccc2c(c1)C(N1CCNCC1)=Nc1ccccc1O2`, “inactive”.
Then `Cc1cc(C2(c3cc(C)c(O)cc3C)OS(=O)(=O)c3ccccc32)c(C)cc1O`, with “inactive”.
The result for `CCCCN` reads “inactive”.
In the case of `CC(C)=CCC[C@H](C)CC=O`, the outcome was inactive.
The result for `CC(=O)O[C@]1(C(C)=O)CC[C@H]2[C@@H]3C[C@H](C)C4=CC(=O)CC[C@]4(C)[C@H]3CC[C@@]21C` reads “inactive”.
The result for `COc1ccc(OC)c(OC)c1` reads “inactive”.
Then `CCN(CC)c1ccc(C(=C2C=CC(=[N+](CC)CC)C=C2)c2ccc(S(=O)(=O)O)cc2S(=O)(=O)[O-])cc1`, with “inactive”.
For the molecule `COc1ccc(NC(=O)CC(C)=O)cc1`, the outcome was inactive.
For `C=C(C)C(=O)Nc1ccc(Cl)c(Cl)c1`, the call was inactive.
Consider `O=c1oc(=O)c2cc3c(=O)oc(=O)c3cc12`, for which the call was inactive.
Then `CC1CCC(C(C)(C)O)CC1` (stereo not given), with “inactive”.
Then `CC[C@]12CCCN3CCc4c(n(c5ccccc45)[C@@](O)(C(=O)OC)C1)[C@@H]32`, with “inactive”.
For `Nc1cc([N+](=O)[O-])ccc1Cl`, the result was inactive.
Then `COc1cc(C(C)(C)C)c(O)c(C(C)(C)C)c1`, with “inactive”; and `CCCCCCCCCCCCN`, with “inactive”; and `CC1(C)[C@H](C(=O)OCc2cccc(Oc3ccccc3)c2)[C@@H]1C=C(Cl)Cl`, with “inactive”.
The result for `CCCCOCCOCCSC#N` reads “inactive”; that for `NC(=O)Nc1ccc(Cl)cc1`, “inactive”.
